# Assay results as given in PubChem BioAssay (NCATS).
# A number with no mark means an inactive call. Inconclusive results are not listed. Active and inactive are the calls of the source. Unless noted, calls follow the shape of the dose curve; as a rule, active = well fitted curve in either direction with a large enough effect (not every such curve was filed as active); inconclusive = small, poorly fitted or top-dose-only effect, or another doubt; inactive = flat fitted curve, though single readings scatter.
# Key:
# [1] = AP1 Signaling Pathway (AID 357); conditions: ME-180 AP-1-bla reporter, EGF-induced, beta-lactamase ratio, 5 h; at 17.2 µM (top of the series) unless noted; also: % is scaled to controls: 0 for no effect and ±100 for the full control effect
# Summary of the method: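 ME-180 cells with beta-lactamase reporter under AP-1 response element, stimulated with EC50 EGF; compounds tested in titration series, 5 h at 37 °C. CCF4 substrate added 2.5 h at room temperature; 460/530 nm emission ratio gave %activity and AC50.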
# [2] = NFAT Signaling Pathway (AID 444); conditions: Jurkat NFAT-bla M1, carbachol, beta-lactamase ratio, 5 h; at 17.2 µM (top of the series) unless noted;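 also: carbachol stimulus at about its EC50 of 1 µM final; % is scaled to controls: 0 for no effect and ±100 for the full control effect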
# Summary of the method: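 Read-out: CCF4 FRET ratio (460 nm/530 nm) after 1 h RT dye loading, used for %activity and AC50 from titration series. Cells: Jurkat NFAT-β-lactamase/M1 line, treated with compound plus 1 uM carbachol for 5 h, 37 °C.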
# [3] = Stat Signaling Pathway (AID 446); conditions: ME-180 SIE beta-lactamase reporter, IL-6 stimulated, 5 h; at 17.2 µM (top of the series) unless noted;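 also: ME-180 cervical cancer cells given 40 pM IL-6 alongside compound; SIE-controlled beta-lactamase reporter measured as 460/530 nm FRET emission ratio; % is scaled to controls: 0 for no effect and ±100 for the full control effect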
# Summary of the method: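 ME-180 SIE-bla cells; overnight plating; cpd + IL-6 40 pM, 5 h, 37 C; LiveBLAzer 2.5 h RT; 460/530 nm emission ratio. Normalized to 300 pM IL-6 and 125 nM JAK inhibitor controls.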
# [4] = biological target: Glucocorticoid receptor (Homo sapiens) (UniProt P04150); assay: GR-GFP Redistribution (AID 450;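 active = compounds whose dose series gives a full or clear partial fitted curve of increased nuclear translocation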; also: potency is read from the fitted curve at half-maximal effect)
# Sequence of Glucocorticoid receptor (Homo sapiens) (P04150 whole entry, looked up): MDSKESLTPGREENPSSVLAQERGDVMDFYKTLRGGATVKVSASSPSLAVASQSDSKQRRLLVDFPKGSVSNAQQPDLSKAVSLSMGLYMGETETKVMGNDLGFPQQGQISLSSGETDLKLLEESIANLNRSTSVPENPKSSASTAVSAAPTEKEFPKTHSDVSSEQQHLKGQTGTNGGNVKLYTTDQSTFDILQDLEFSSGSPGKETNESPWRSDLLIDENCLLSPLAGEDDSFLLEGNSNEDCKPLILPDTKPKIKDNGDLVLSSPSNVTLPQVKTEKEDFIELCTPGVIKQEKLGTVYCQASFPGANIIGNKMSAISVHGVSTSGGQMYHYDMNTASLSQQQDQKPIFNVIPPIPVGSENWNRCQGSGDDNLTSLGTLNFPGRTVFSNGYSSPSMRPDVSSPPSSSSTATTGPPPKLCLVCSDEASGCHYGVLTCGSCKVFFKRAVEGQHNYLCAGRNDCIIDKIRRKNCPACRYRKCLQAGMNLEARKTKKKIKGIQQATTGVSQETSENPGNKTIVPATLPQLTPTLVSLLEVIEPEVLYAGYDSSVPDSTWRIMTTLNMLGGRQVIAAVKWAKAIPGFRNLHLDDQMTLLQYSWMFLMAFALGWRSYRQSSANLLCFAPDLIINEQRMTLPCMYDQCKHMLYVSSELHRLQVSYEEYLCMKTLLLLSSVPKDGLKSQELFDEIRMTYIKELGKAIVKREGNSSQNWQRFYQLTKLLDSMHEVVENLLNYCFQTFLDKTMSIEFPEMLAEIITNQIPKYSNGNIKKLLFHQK
# [5] = qHTS Assay for Identification of Small Molecule Agonists for Hypoxia Response Element Signaling Pathway (AID 914; active = well fitted activation curve with a large enough effect in the signal ratio, with a control signal flat, not every such curve was filed as active; the % refers to the signal ratio; also: potency is read from the fitted curve at half-maximal effect; as to activation: % of control where 0% means no effect); conditions: ME-180 (cervical carcinoma) HRE-bla reporter, beta-lactamase ratio, CoCl2, 17 h; activation: active compounds read high
# Summary of the method: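 A beta-lactamase reporter under hypoxia response element control in ME-180 cells served as the system. Compound titrations plus EC50 CoCl2 ran 17 h at 37 degrees Celsius; AC50 values were fitted from %Activity.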
# [6] = biological target: Mitogen-activated protein kinase 10 (Mus musculus) (UniProt Q61831); assay: JNK3 AlphaScreen Assay (AID 530);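 also: kinase came from lysate of stimulated human HepG2 cells; signal reports phosphorylation of biotinylated GST-cJun 1-79 at Ser73 with 10 µM ATP; % is scaled to controls: 0 for no effect and ±100 for the full control effect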
# Summary of the method: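 Room-temperature AlphaScreen kinase assay; pre-activated HepG2 lysate as JNK3 source, biotin-GST-cJun(1-79) substrate, 10 uM ATP, compound 15 min preincubation.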
# [7] = biological target: 3',5'-cyclic-AMP phosphodiesterase 4B (Homo sapiens) (UniProt Q07343); assay: qHTS Assay for Inhibitors of PDE-IV (AID 607; active = well fitted activation curve with a large enough effect in the main read-out, with a control signal flat, not every such curve was filed as active; also: % of control where 0% means no effect)
# Sequence of 3',5'-cyclic-AMP phosphodiesterase 4B (Homo sapiens) (Q07343 whole entry, looked up): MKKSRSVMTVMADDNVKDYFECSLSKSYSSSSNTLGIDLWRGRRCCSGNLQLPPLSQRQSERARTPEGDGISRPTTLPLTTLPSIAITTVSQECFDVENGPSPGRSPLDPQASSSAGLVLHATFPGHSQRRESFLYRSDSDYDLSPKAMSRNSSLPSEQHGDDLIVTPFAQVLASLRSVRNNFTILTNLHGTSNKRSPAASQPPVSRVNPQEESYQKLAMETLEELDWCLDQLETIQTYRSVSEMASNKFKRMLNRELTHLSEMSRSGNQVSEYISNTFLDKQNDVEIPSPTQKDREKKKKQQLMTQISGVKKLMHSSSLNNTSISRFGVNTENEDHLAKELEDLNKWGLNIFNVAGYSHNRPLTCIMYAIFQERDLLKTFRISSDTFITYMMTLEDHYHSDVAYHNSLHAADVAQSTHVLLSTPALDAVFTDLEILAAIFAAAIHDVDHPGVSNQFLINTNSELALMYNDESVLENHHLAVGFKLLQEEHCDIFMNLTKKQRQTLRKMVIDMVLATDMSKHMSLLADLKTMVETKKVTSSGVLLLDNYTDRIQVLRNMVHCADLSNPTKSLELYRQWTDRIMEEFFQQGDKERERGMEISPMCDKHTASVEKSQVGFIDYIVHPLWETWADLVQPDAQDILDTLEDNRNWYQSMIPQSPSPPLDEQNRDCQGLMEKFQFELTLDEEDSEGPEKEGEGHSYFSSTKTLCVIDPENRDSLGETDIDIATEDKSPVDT
# Summary of the method: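 ACTOne HEK293 cells carry a modified cAMP-gated CNG channel and express endogenous PDE4; plated 1000 cells/well, compounds up to 22.9 uM final. Membrane-potential dye fluorescence (ex 535/em 590) was read; parental cells received 10 uM forskolin + 100 uM RO 20-1724.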
# [8] = biological target: ATP-dependent 6-phosphofructokinase (Trypanosoma brucei brucei) (UniProt O15648); assay: qHTS Assay to Find Inhibitors of T. brucei phosphofructokinase: hit validation (AID 492961; active = well fitted curve in the direction sought with a large enough effect; an effect the other way counts as inactive or inconclusive)
# Sequence of ATP-dependent 6-phosphofructokinase (Trypanosoma brucei brucei) (O15648 whole entry, looked up): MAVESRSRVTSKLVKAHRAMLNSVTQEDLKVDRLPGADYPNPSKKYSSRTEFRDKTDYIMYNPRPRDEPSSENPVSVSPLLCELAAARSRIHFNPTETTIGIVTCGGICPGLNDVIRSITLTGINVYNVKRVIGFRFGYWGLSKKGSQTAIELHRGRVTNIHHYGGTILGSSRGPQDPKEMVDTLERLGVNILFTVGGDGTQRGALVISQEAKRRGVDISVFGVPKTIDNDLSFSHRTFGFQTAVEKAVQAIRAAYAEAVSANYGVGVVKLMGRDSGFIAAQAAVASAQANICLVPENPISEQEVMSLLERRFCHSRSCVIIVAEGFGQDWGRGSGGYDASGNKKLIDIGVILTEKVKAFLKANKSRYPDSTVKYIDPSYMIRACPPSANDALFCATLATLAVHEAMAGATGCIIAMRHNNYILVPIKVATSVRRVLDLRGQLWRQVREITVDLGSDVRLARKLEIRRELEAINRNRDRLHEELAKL
# Summary of the method: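 Measures ADP output of PFK (1.25 nM) at 0.1 mM ATP, 0.5 mM F6P, pH 8.0 TEA buffer with 5 mM MgCl2. No-enzyme wells define full inhibition; uninhibited enzyme wells define zero.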
# [9] = biological target: Ubiquitin carboxyl-terminal hydrolase 1 (Homo sapiens) (UniProt O94782); assay: Inhibitors of USP1/UAF1: Pilot qHTS (AID 504865; active = well fitted curve in the direction sought with a large enough effect; an effect the other way counts as inactive or inconclusive;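 also: rhodamine fluorescence freed from ubiquitin-rhodamine substrate followed over time; top concentration of the series differs between compounds; % is scaled to controls: 0 for no effect and ±100 for the full control effect; nearly all actives have a fitted effect of over 35% in size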)
# Sequence of Ubiquitin carboxyl-terminal hydrolase 1 (Homo sapiens) (O94782 whole entry, looked up): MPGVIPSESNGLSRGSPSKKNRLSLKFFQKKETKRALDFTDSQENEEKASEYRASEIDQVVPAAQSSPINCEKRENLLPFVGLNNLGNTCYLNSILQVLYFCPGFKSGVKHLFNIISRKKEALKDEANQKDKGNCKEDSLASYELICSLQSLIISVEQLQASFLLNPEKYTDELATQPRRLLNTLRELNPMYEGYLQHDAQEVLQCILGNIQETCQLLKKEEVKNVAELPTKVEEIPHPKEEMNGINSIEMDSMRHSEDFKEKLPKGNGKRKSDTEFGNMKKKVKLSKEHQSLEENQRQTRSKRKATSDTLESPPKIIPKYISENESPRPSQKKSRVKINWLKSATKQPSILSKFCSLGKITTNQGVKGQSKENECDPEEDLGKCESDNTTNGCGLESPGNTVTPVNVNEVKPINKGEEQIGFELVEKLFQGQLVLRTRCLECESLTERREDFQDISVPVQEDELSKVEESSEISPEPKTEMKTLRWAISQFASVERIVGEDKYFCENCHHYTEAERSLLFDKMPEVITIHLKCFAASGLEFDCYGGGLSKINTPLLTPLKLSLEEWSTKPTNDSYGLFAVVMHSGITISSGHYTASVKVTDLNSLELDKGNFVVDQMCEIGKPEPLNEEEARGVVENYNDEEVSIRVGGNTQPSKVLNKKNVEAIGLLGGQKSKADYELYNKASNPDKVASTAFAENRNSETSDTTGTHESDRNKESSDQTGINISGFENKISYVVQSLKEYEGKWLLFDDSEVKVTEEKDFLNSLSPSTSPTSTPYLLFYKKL
# Summary of the method: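 Kinetic fluorescence assay: 1nM USP1/UAF1, 15 min compound preincubation, then 150nM Ub-Rho; 480/540 nm.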
# [10] = biological target: Luciferin 4-monooxygenase (Photinus pyralis) (UniProt P08659); assay: Biochemical firefly luciferase enzyme assay for NPC (AID 624030; active = well fitted curve in the direction sought with a large enough effect; an effect the other way counts as inactive or inconclusive;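 also: purified P. pyralis luciferase at 10 nM with luciferin and ATP substrate; 0% = DMSO and -100% = full luciferase inhibition by PTC124 control; nearly all actives have a fitted effect of over 70% in size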)
# Sequence of Luciferin 4-monooxygenase (Photinus pyralis) (P08659 whole entry, looked up): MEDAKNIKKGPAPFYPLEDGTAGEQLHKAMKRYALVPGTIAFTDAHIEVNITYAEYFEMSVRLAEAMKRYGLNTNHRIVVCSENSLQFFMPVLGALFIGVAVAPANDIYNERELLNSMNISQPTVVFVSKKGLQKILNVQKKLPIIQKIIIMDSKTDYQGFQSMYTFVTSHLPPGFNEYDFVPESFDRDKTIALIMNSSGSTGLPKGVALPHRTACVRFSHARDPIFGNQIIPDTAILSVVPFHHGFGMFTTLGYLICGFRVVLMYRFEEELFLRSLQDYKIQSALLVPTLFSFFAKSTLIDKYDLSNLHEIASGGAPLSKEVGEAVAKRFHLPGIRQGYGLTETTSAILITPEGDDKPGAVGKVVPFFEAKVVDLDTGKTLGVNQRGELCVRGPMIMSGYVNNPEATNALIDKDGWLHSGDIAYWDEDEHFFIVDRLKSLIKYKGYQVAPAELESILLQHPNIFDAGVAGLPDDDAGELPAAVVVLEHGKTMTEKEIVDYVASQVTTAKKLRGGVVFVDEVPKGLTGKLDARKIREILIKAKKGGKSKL
# Summary of the method: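 Direct inhibition of firefly luciferase enzyme (10 nM final, 50 mM Tris Acetate) assessed by luminescence within 5 minutes. Percent activity scaled between DMSO and PTC124 positive control, with concentration-effect curves classified by fit quality and response.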
# [11] = S16 Schwann cell viability assay (CellTiter-Glo assay) (AID 624031; active = well fitted curve in the direction sought with a large enough effect; an effect the other way counts as inactive or inconclusive;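 also: native untransfected S16 rat Schwann cells; cellular ATP luminescence as a viability measure; plate controls were DMSO-treated cells for no effect and cell-free wells for full effect; nearly all actives have a fitted effect of over 70% in size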)
# Summary of the method: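 Parental S16 cells, 24 h compound, 37 °C. ATP-luminescence viability; DMSO = 0% activity, empty wells as reference; curves classified by fit quality and efficacy.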
# [12] = S16 Schwann cell PMP22 intronic element firefly luciferase assay (AID 624032; active = well fitted curve in the direction sought with a large enough effect; an effect the other way counts as inactive or inconclusive;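 also: plate controls were DMSO for no effect and PTC124 positive control mean for full effect; nearly all actives have a fitted effect of over 30% in size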)
# Summary of the method: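 Luciferase reporter of PMP22 intronic-element expression in stably transfected S16 rat Schwann cells, read by ONE-Glo luminescence after 24 h compound exposure at 37 C. Activity scaled between DMSO (0%) and positive-control PTC124; concentration-effect curves quality-classified.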
# [13] = S16 Schwann cell PMP22 intronic element beta-lactamase assay (AID 624044; calls by dose curve;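 also: 0% = DMSO and -100% = potassium clavulanate positive control; nearly all actives have a fitted effect of over 15% in size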); conditions: S16 rat Schwann cells, PMP22 element beta-lactamase FRET, 24 h; ratio activity, negative = inhibition: at 38.3 µM (top of the series)
# Summary of the method: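 Rat S16 Schwann cells with beta-Lac driven by a PMP22 intronic element, compound-treated 24 h at 37 °C. LiveBLAzer FRET B/G read: 460 nm normalized to potassium clavulanate vs DMSO; 535 nm FRET as viability; concentration-effect curves classified.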
# [14] = test system: ATS189; assay: qHTS profiling for inhibitors of Plasmodium falciparum proliferation (AID 504749; active = well fitted curve in the direction sought with a large enough effect; an effect the other way counts as inactive or inconclusive; also: nearly all actives have a fitted effect of over 60% in size; also: potency is read from the fitted curve at half-maximal effect;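 as to activity, negative = inhibition: 0% = DMSO vehicle and full inhibition = artemisinin control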); conditions: P. falciparum in erythrocytes, SYBR Green DNA, 72 h; series mostly up to 28.7 µM
# Summary of the method: (§1)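 Three-day growth assay of blood-stage parasites in erythrocytes (0.3% parasitemia, 2.5% hematocrit) at 37 C, 5% CO2, quantified by SYBR Green DNA staining after overnight detergent lysis.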
# [15] = test system: CP262; assay: as above; conditions: P. falciparum in erythrocytes, SYBR Green DNA, 72 h; series mostly up to 28.7 µM
# Summary of the method: as §1
# [16] = test system: CP297; assay: as above; conditions: P. falciparum in erythrocytes, SYBR Green DNA, 72 h; series mostly up to 28.7 µM
# Summary of the method: as §1
# [17] = test system: CP335; assay: as above; conditions: P. falciparum in erythrocytes, SYBR Green DNA, 72 h; series mostly up to 28.7 µM
# Summary of the method: as §1
# [18] = test system: Dd2; assay: as above; conditions: P. falciparum in erythrocytes, SYBR Green DNA, 72 h; series mostly up to 28.7 µM
# Summary of the method: as §1
# [19] = test system: TAB109; assay: as above; conditions: P. falciparum in erythrocytes, SYBR Green DNA, 72 h; series mostly up to 28.7 µM
# Summary of the method: as §1
# [20] = test system: W2; assay: as above; conditions: P. falciparum in erythrocytes, SYBR Green DNA, 72 h; series mostly up to 28.7 µM
# Summary of the method: as §1
structure (smiles),measurement,setting,value
CCN(CC)CCNc1ncnc2c1[nH]c1ccc(OC)cc12,"activity change, negative = inhibition",[1],7.05%
same,"activity change, negative = inhibition",[2],-11.4%
same,"activity, negative = inhibition",[3],3.82%
same,Potency,[4],> 20.6 µM
same,activation,[5],2.09%
Cn1cc(Br)cc2nc(C(F)(F)F)nc1-2,"activity change, negative = inhibition",[1],-3.15%
same,"activity change, negative = inhibition",[2],-3.67%
same,"activity, negative = inhibition",[3],3.32%
same,Potency,[4],> 20.6 µM
same,activation,[5],2.94%
Cc1cc(CC(=O)O)c(C)cc1CC(=O)O,"activity change, negative = inhibition",[1],11.9%
same,"activity change, negative = inhibition",[2],2.75%
same,"activity, negative = inhibition",[3],2.12%
same,Potency,[4],> 20.6 µM
same,activation,[5],5.91%
COc1cc(-c2cc(C(F)(F)F)n3ncc(C(=O)O)c3n2)cc(OC)c1OC,"activity change, negative = inhibition",[1],3.69%
same,"activity change, negative = inhibition",[2],3.34%
same,"activity, negative = inhibition",[3],1.42%
same,Potency,[4],> 20.6 µM
same,activation,[5],13.9%
Cc1nn(CCO)c2c1C(=O)CCC2,"activity change, negative = inhibition",[1],3.9%
same,"activity change, negative = inhibition",[2],-9.31%
same,"activity, negative = inhibition",[3],5.4%
same,Potency,[4],> 20.6 µM
same,activation,[5],12.2%
COC(=O)[C@H]1CCCN1C(=O)Nc1cccc(Oc2c(F)c(F)c(F)c(F)c2F)c1,"activity change, negative = inhibition",[1],-14.6%
same,"activity change, negative = inhibition",[2],-9.08%
same,"activity, negative = inhibition",[3],-7.79%
same,Potency,[4],> 20.6 µM
same,activation,[5],-9.38%
O=C(O)C(Cc1c[nH]c2ccccc12)NS(=O)(=O)c1cccc2nsnc12 (stereo not drawn),"activity change, negative = inhibition",[1],4.19%
same,"activity change, negative = inhibition",[2],3.61%
same,"activity, negative = inhibition",[3],6.46%
same,Potency,[4],> 20.6 µM
same,activation,[5],-7.91%
COc1cccc(Cn2c(Oc3ccccc3)nc3c2c(=O)n(C)c(=O)n3C)c1,"activity change, negative = inhibition",[1],-23.1%
same,"activity change, negative = inhibition",[2],-10.8%
same,"activity, negative = inhibition",[3],-11.1%
same,Potency,[4],> 20.6 µM
same,activation,[5],-17.4%
CCC[C@H]1C[C@H](C(=O)N[C@@H]([C@H]2O[C@@H](SC)[C@@H](O)[C@@H](O)[C@@H]2O)[C@H](C)Cl)N(C)C1,"activity change, negative = inhibition",[1],-4.04%
same,"activity change, negative = inhibition",[2],0.269%
same,"activity, negative = inhibition",[3],1.36%
same,Potency,[6],inactive
same,Potency,[7],inactive
same,Potency,[8],inactive
same,Potency,[9],inactive
same,Potency,[10],inactive
same,Potency,[11],inactive
same,Potency,[12],inactive
same,Potency,[13],inactive
same,Potency,[14],inactive
same,Potency,[15],15.1 nM (active)
same,Potency,[16],60.1 nM (active)
same,Potency,[17],60.1 nM (active)
same,Potency,[18],44.7 nM (active)
same,Potency,[19],31.6 nM (active)
same,Potency,[20],42.6 nM (active)
COCc1cc(C)nc(N)c1C#N,"activity change, negative = inhibition",[1],5.99%
same,"activity change, negative = inhibition",[2],-10.9%
same,"activity, negative = inhibition",[3],-0.857%
same,Potency,[4],> 20.6 µM
same,activation,[5],1.6%
Cc1cc(/C=N\O)c(C)n1-c1ccncc1,"activity change, negative = inhibition",[1],0.0567%
same,"activity change, negative = inhibition",[2],23.9%
same,"activity, negative = inhibition",[3],-5.06%
same,Potency,[4],> 20.6 µM
same,activation,[5],1.93%
Oc1ccccc1CNn1cnnc1,"activity change, negative = inhibition",[1],-0.712%
same,"activity change, negative = inhibition",[2],15.6%
same,"activity, negative = inhibition",[3],4.83%
same,Potency,[4],> 20.6 µM
same,activation,[5],7.68%
CCOC(=O)C(c1ccccc1)N1CCN(c2ccc(OC)cc2)CC1 (stereo not drawn),"activity change, negative = inhibition",[1],-19.8%
same,"activity change, negative = inhibition",[2],19.4%
same,"activity, negative = inhibition",[3],4.69%
same,Potency,[4],> 20.6 µM
same,activation,[5],-13.4%
CC1(C)CC(=O)c2cc(C(=O)N3CCCC(C)(C)C3)c(=O)n(-c3ccccc3)c2C1,"activity change, negative = inhibition",[1],8.53%
same,"activity change, negative = inhibition",[2],-0.00696%
same,"activity, negative = inhibition",[3],-7.18%
same,Potency,[4],> 20.6 µM
same,Potency,[5],3.98 µM (active)
Cc1cc(C)c(S(=O)(=O)O)c(C)n1,"activity change, negative = inhibition",[1],6.1%
same,"activity change, negative = inhibition",[2],-2.21%
same,"activity, negative = inhibition",[3],6.56%
same,Potency,[4],> 20.6 µM
same,activation,[5],11.7%
COc1cc(NC2=CC(=O)CC(C)(C)C2)cc(OC)c1OC,"activity change, negative = inhibition",[1],7.47%
same,"activity change, negative = inhibition",[2],-11.1%
same,"activity, negative = inhibition",[3],15.1%
same,Potency,[4],> 20.6 µM
same,activation,[5],-12.9%
Cn1c(NCCCO)nc2c1c(=O)n(Cc1ccccc1F)c(=O)n2C,"activity change, negative = inhibition",[1],-2.43%
same,"activity change, negative = inhibition",[2],8.23%
same,"activity, negative = inhibition",[3],-2.21%
same,Potency,[4],> 20.6 µM
same,activation,[5],-5.37%
